# Results: PubChem BioAssay (NCATS)
# Several values for one entry are separate records, joined by “and”; a condition that tells them apart may be missing. Identical values can stand only once. Results filed as inconclusive are left out. Activity calls are given as the source filed them. Unless noted, calls come from the whole dose curve.
# Columns and labels:
# [1] = biological target: Bile acid receptor (Homo sapiens) (UniProt Q96RI1); assay: qHTS assay for small molecule agonists of farnesoid X receptor signaling (AID 588527); details: HEK293T FXR-UAS-bla, beta-lactamase ratio, 16 h; activation: stronger effect = higher value;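 note: series mostly up to about 77 µM; 0% = vehicle basal and 100% = reference agonist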
# Summary of the method: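 Read-out: beta-lactamase reporter fluorescence with CCF4 substrate in GeneBLAzer FXR-UAS-bla HEK293T cells, after 16 h compound exposure at 37 C. Response scaled between DMSO basal (0%) and chenodeoxycholic acid at 100 uM (100%).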
# [2] = biological target: Bile acid receptor (Homo sapiens) (UniProt Q96RI1); assay: qHTS assay for small molecule antagonists of farnesoid X receptor signaling (AID 588526); note: % is set by controls: 0 for no effect and ±100 for the full control effect
# Summary of the method: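 Beta-lactamase reporter antagonist mode: HEK293T FXR-UAS-bla cells, titrated compound, CDCA stimulation, 16 h 37 C, CCF4 dye 2 h RT. Data normalized to CDCA 50 uM and DMSO; Hill-fit IC50.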
# [3] = biological target: Glucocorticoid receptor (Homo sapiens) (UniProt P04150); assay: qHTS assay for small molecule agonists of glucocorticoid receptor signaling (AID 588532; active = well fitted curve in the direction sought with a large enough effect in the signal ratio, with a control signal flat; the % refers to the signal ratio;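 note: 100% = dexamethasone at 0.1 µM and 0% = DMSO only wells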); details: HeLa MMTV-bla, beta-lactamase ratio, agonist, 18 h; activation: stronger effect = higher value, percent of dexamethasone control, DMSO zero
# Summary of the method: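 Agonist-mode qHTS: GRE-driven beta-lactamase in HeLa cells exposed 18 h to titrated compounds (up to 92 uM), then CCF4 ratio read after 2 h at RT; Hill-fitted EC50, efficacy relative to 0.1 uM dexamethasone.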
# [4] = biological target: Peroxisome proliferator-activated receptor delta (Homo sapiens) (UniProt Q03181); assay: qHTS assay for small molecule agonists of peroxisome proliferator-activated receptor delta signaling (AID 588534);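 note: 0% = DMSO basal wells and 100% = positive control agonist at 10 µM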
# Summary of the method: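 Titration series tested in agonist mode on beta-lactamase reporter cells; 18 hrs at 37 C after a 5 hr pre-incubation. Readout: CCF4 fluorescence, 2 hrs RT. Hill equation gives EC50 and maximal response.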
# [5] = qHTS assay for small molecule antagonists of peroxisome proliferator-activated receptor delta signaling (AID 588535; active = well fitted inhibition curve with a large enough effect in the signal ratio, with a control signal flat, not every such curve was filed as active; the % refers to the signal ratio;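 for max response: cells co-treated with a PPAR-delta agonist as stimulator during compound exposure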); details: HEK293T PPARd-UAS-bla, beta-lactamase FRET ratio, 18 h; 460 nm channel
# Summary of the method: (§1)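 Antagonist-mode qHTS using GeneBLAzer PPAR-delta-UAS-bla HEK293T cells; compound exposure 18 hrs at 37 C over a titration. Ratiometric CCF4 fluorescence at 460/530 nm; concentration-response points fitted to the Hill equation.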
# [6] = biological target: Peroxisome proliferator-activated receptor delta (Homo sapiens) (UniProt Q03181); assay: as above
# Summary of the method: as §1
# [7] = biological target: Vitamin D3 receptor (Homo sapiens) (UniProt P11473); assay: qHTS assay for small molecule agonists of vitamin D receptor signaling (AID 588543);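 note: 0% = DMSO basal and 100% = reference agonist control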
# Summary of the method: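 Measured: β-lactamase reporter activity (CCF4, 405 nm excitation, 460/530 nm emission) in HEK293T VDR-UAS-bla cells after 16 h compound exposure at 37 °C. Normalization against 50 nM 1α,25-dihydroxyvitamin D3 and DMSO; Hill-fit EC50.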
# [8] = qHTS assay for small molecule agonists of retinoid X receptor alpha signaling (AID 588544); details: HEK293T RXRa-UAS-bla, beta-lactamase reporter, 18 h; 530 nm emission; note: potency is the fitted concentration of half-maximal effect;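 for activation: 0% = DMSO basal wells and 100% = reference agonist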
# [9] = biological target: Retinoic acid receptor RXR-alpha (Homo sapiens) (UniProt P19793); assay: as above
# [10] = biological target: Thyroid hormone receptor beta (Homo sapiens) (UniProt P10828); assay: qHTS assay for small molecule antagonists of thyroid hormone receptor beta signaling (AID 588547; active = well fitted inhibition curve with a large enough effect in the signal ratio, with a control signal flat, not every such curve was filed as active; the % refers to the signal ratio;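 note: cells stimulated with 0.4 nM T3 agonist during compound exposure; series mostly up to about 77 µM; % is set by controls: 0 for no effect and ±100 for the full control effect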); details: TR-UAS-bla HEK293, beta-lactamase ratio, antagonist mode, 18 h
# Summary of the method: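 Inhibition of T3-driven (0.4nM final) beta-lactamase reporter activity was measured over 0.59 nM to 92 uM compound after 18 h at 37 C. The cells were GripTite HEK293 TR-UAS-bla in charcoal/dextran-stripped serum, with CCF4 ratio read-out and IC50 from Hill fits.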
# [11] = qHTS assay for small molecule activators of the nuclear factor-kappa B (NF-kB) signaling pathway (AID 651749; active = well fitted activation curve with a large enough effect in the signal ratio; the % refers to the signal ratio; note: series mostly up to about 77 µM; % of control where 0% means no effect); details: NF-kB-bla ME-180 cells, beta-lactamase FRET ratio, 16 h; activation: stronger effect = higher value
# Summary of the method: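 FRET-based beta-lactamase detection in ME-180 cells reports NF-kB response-element-driven transcription following overnight (16 hr) compound treatment.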
# [12] = qHTS assay for environmental chemicals that activate the Aryl hydrocarbon Receptor (AhR) signaling pathway (AID 651777; active = well fitted curve in the direction sought with a large enough effect; an effect the other way counts as inactive or inconclusive; note: % of control where 0% means no effect; nearly all actives have a fitted effect of over 15% in size); details: 1A2-DRE human hepatoma cells, luciferase, 24 h; activation: stronger effect = higher value
# Summary of the method: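 Luminescence read-out: One-Glo added for 30 min at RT after 24 hr compound treatment (37 C, 5% CO2) of human hepatoma cells expressing a DRE/CYP1A2 promoter–luciferase reporter; increased signal indicates AhR activation.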
# [13] = biological target: Peroxisome proliferator-activated receptor alpha (Homo sapiens) (UniProt Q07869); assay: qHTS assay for small molecule agonists of the peroxisome proliferator-activated receptor alpha (PPARalpha) signaling pathway (AID 651778; active = well fitted curve in the direction sought with a large enough effect; an effect the other way counts as inactive or inconclusive; note: % of control where 0% means no effect); details: PathHunter PPARalpha complementation, chemiluminescence, 6 h; max response: stronger effect = higher value
# Summary of the method: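 Chemiluminescence from complemented enzyme reported PPARalpha activation in cells after 6 hr of compound treatment at 37 C. The detection reagent was incubated for 60 min at room temperature, and compounds were scored as agonists.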
# [14] = qHTS assay for small molecule agonists of the antioxidant response element (ARE) signaling pathway measured by Nrf2-dependant transcriptional activity (AID 720636; active = well fitted curve in the direction sought with a large enough effect in the repeat runs; an effect the other way counts as inactive or inconclusive;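 note: HepG2 cells with an ARE-driven luciferase reporter; % of control where 0% means no effect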)
# Summary of the method: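 HepG2 ARE-luc reporter line, 1% dialyzed FBS; 6 hr attachment at 37 C, compound pinned in, 16 hr at 37 C/5% CO2; ONE-Glo, 30 min RT, luminescence read.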
# [15] = qHTS assay for small molecule agonists of the antioxidant response element (ARE) signaling pathway measured by Nrf2-dependant transcriptional activity - cell viability counter screen (AID 720653; active = well fitted curve in the direction sought with a large enough effect in the repeat runs; an effect the other way counts as inactive or inconclusive; note: % is set by controls: 0 for no effect and ±100 for the full control effect); details: ARE-bla HepG2 viability, CellTiter-Glo ATP luminescence, 16 h; max response: stronger effect = lower value
# Summary of the method: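 Cytotoxicity counter screen: intracellular ATP quantified by CellTiter-Glo luminescence in the same ARE-bla HepG2 plates, after 16 h compound exposure and a 2 h beta-lactamase substrate step.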
# [16] = qHTS assay for cell viability of HEK293 cells (AID 743288; active = well fitted curve in the direction sought with a large enough effect; an effect the other way counts as inactive or inconclusive; note: % is set by controls: 0 for no effect and ±100 for the full control effect; nearly all actives have a fitted effect of over 50% in size); details: ATP luminescence (CellTiter-Glo), 18 h; max response: stronger effect = lower value
# Summary of the method: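 HEK293, 18 h, 37 C, ATP luminescence. Cells at 2,000/well were allowed at least 5 h to settle before dosing; CellTiter-Glo developed 30 min at RT.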
# [17] = qHTS assay for cell viability of the p53RE-bla HCT-116 cell line (AID 743292; active = well fitted curve in the direction sought with a large enough effect; an effect the other way counts as inactive or inconclusive; note: % is set by controls: 0 for no effect and ±100 for the full control effect; nearly all actives have a fitted effect of over 55% in size)
# Summary of the method: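 Luminescent ATP quantitation (CellTiter-Glo) served as the viability read-out; reagent was added after 16 h compound exposure at 37 C and read after 30 min at room temperature. Cells: p53RE-bla HCT-116, 4,000 per well.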
# [18] = biological target: Thyroid hormone receptor beta (Homo sapiens) (UniProt P10828); assay: qHTS assay for small molecule agonists of thyroid hormone receptor beta signaling (AID 588545);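 note: 0% = DMSO only and 100% = 10 nM T3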
# Summary of the method: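 Efficacy and EC50 values derive from Hill fits of qHTS titration data, normalized to 10 nM T3 and DMSO-only wells. HEK 293 reporter cells were stimulated for 18 hrs at 37 C, with beta-lactamase activity measured by CCF4 fluorescence.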
# [19] = qHTS assay for small molecule antagonists of retinoid X receptor alpha signaling (AID 588546; active = well fitted inhibition curve with a large enough effect in the signal ratio, with a control signal flat, not every such curve was filed as active; the % refers to the signal ratio;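 note: cells stimulated with 9-cis-retinoic acid as agonist; % is set by controls: 0 for no effect and ±100 for the full control effect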); details: HEK293T RXRa-UAS-bla, beta-lactamase ratio, antagonist mode; measured here: W530 green channel, cytotoxicity proxy
# Summary of the method: (§2)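 Beta-lactamase reporter inhibition, read as CCF4 fluorescence ratio (ex 405, em 460/530 nm) after 2 h at RT. HEK293T UAS-bla cells, 2500/well, were stimulated with 9-cis-RA at 500 or 100 nM final alongside test compound for 18 h at 37 C.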
# [20] = biological target: Retinoic acid receptor RXR-alpha (Homo sapiens) (UniProt P19793); assay: as above; details: HEK293T RXRa-UAS-bla, beta-lactamase ratio, antagonist mode
# Summary of the method: as §2
# Sequence of Thyroid hormone receptor beta (Homo sapiens) (P10828 whole entry, looked up): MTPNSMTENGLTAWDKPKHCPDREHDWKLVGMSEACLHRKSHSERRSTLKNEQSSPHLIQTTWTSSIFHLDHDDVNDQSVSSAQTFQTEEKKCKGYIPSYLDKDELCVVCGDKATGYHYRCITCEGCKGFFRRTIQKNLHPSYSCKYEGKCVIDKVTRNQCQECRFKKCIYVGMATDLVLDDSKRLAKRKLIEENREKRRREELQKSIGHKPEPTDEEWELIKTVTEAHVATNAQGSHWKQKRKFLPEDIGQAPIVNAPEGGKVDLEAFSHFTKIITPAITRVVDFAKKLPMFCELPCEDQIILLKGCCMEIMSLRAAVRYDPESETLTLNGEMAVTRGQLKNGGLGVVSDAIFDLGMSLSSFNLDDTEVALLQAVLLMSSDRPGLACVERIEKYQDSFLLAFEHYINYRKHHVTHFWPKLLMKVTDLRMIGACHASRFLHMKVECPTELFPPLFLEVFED
# Sequence of Retinoic acid receptor RXR-alpha (Homo sapiens) (P19793 whole entry, looked up): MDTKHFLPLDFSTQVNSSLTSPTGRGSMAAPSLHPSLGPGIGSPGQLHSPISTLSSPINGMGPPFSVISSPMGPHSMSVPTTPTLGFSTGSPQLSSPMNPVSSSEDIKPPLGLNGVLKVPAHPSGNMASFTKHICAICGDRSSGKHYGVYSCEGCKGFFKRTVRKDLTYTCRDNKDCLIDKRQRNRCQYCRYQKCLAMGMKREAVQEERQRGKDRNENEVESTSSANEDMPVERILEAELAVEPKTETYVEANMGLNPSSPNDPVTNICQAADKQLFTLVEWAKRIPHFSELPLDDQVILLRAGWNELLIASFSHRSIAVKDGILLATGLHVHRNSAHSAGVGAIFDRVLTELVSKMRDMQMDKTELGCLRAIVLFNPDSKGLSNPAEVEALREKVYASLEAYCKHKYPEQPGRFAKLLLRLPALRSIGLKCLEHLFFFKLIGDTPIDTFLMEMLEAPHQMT
# Sequence of Peroxisome proliferator-activated receptor delta (Homo sapiens) (Q03181 whole entry, looked up): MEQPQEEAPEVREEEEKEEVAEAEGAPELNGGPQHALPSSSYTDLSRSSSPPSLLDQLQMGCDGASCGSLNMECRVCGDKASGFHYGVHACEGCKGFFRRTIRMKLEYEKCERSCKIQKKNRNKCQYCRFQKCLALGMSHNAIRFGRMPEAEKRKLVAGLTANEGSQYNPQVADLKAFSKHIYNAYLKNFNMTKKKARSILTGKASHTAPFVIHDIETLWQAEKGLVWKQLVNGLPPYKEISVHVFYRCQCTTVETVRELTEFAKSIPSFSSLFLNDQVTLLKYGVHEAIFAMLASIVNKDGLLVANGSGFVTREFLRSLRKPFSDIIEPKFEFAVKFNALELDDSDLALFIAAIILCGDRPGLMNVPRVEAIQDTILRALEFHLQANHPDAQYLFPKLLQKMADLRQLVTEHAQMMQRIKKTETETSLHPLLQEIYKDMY
# Sequence of Bile acid receptor (Homo sapiens) (Q96RI1 whole entry, looked up): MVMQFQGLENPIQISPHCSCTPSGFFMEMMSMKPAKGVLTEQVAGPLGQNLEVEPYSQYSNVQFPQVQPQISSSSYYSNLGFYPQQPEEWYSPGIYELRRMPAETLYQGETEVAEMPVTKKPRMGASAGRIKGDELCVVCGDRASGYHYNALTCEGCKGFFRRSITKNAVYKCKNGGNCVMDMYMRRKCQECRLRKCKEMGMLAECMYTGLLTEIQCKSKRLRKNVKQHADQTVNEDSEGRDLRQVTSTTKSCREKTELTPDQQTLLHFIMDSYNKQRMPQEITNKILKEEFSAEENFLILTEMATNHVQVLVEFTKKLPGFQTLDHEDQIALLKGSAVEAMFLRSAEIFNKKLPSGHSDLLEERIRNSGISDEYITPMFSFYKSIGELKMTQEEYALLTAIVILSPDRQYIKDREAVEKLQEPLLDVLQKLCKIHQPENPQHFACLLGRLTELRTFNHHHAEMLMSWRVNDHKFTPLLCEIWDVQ
# Sequence of Vitamin D3 receptor (Homo sapiens) (P11473 whole entry, looked up): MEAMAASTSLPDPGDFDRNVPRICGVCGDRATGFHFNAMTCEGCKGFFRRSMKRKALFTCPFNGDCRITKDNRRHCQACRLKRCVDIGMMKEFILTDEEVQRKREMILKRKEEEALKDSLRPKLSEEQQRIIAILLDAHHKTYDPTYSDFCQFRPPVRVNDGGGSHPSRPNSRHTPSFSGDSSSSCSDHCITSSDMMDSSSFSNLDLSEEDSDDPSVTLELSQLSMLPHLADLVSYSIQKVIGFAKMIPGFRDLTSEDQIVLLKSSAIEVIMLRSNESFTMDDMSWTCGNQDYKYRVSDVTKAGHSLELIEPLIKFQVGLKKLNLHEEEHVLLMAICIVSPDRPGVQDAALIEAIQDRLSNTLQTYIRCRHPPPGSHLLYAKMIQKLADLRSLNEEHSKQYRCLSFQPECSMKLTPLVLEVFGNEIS
# Sequence of Peroxisome proliferator-activated receptor alpha (Homo sapiens) (Q07869 whole entry, looked up): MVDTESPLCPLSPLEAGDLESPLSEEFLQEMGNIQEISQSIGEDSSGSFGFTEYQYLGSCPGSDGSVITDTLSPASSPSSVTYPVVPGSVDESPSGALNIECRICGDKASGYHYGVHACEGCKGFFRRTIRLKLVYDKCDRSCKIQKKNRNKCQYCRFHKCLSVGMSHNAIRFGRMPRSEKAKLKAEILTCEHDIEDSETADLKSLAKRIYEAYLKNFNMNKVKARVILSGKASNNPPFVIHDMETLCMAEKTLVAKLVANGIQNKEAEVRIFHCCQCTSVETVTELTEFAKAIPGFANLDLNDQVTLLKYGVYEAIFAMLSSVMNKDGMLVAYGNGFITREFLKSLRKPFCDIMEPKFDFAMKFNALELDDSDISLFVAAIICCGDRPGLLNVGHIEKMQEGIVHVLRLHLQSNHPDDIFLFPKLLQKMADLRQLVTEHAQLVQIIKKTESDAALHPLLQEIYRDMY
# Sequence of Glucocorticoid receptor (Homo sapiens) (P04150 whole entry, looked up): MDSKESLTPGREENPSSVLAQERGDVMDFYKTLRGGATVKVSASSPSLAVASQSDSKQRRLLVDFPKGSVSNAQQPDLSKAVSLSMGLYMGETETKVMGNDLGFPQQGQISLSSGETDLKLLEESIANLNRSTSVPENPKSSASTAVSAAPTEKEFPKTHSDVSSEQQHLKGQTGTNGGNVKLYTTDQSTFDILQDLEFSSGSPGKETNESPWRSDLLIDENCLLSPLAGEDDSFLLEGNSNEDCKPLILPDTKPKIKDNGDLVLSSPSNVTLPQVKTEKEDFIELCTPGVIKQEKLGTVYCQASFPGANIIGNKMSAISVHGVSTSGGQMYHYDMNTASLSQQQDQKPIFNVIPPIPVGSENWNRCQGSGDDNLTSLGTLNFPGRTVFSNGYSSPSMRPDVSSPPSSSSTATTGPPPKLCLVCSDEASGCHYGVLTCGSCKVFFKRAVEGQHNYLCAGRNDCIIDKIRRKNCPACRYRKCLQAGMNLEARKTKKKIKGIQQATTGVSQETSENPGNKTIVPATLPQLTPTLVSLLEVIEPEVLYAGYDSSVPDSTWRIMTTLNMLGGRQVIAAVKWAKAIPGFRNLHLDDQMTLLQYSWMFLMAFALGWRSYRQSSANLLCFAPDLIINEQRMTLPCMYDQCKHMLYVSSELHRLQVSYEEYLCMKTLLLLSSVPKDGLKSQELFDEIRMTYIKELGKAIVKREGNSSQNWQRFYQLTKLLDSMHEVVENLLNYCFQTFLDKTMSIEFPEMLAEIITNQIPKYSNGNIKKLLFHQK
structure (smiles),measurement,setting,value
N#CSCSc1nc2ccccc2s1,activation,[1],15% (inactive)
CC(C)(C)OC=O,activation,[1],-2.91% (inactive)
Cn1c(=O)[nH]c(=O)n(C2CCCCC2)c1=O,activation,[1],2.64% (inactive)
CCO[Si](CCCN)(OCC)OCC,activation,[1],-1.61% (inactive) and 1.5% (inactive)
CCCCCCCCOc1ccc(C(=O)O)cc1,activation,[1],11.7% (inactive)
CCCOCC(C)OCC(C)O (configuration not stated),activation,[1],1.34% (inactive)
CCC(CC)Nc1c([N+](=O)[O-])cc(C)c(C)c1[N+](=O)[O-],Potency,[2],inactive
same,activation,[3],-2.05% (inactive)
same,outcome,[4],inactive
same,max response,[5],-38.2%
same,Potency,[6],inactive
same,outcome,[7],inactive
same,max response,[8],4.16%
same,Potency,[9],inactive
same,activity change % (negative = inhibition),[10],-5.09% (inactive)
same,activation,[11],-1.58% (inactive)
same,activation,[12],4.64% (inactive)
same,max response,[13],-0.0369% (inactive)
same,Potency,[14],inactive
same,max response,[15],-7.95% (inactive)
same,max response,[16],-2.98% (inactive)
same,Potency,[17],inactive
Cc1ccc2cccnc2c1,activation,[1],1.5% (inactive)
CCO[Si](CCC#N)(OCC)OCC,activation,[1],0.364% (inactive)
Nc1nc2ccccc2[nH]1,activation,[1],3.95% (inactive)
Cc1ccccc1C#N,activation,[1],-0.262% (inactive)
CSc1nnc(C(C)(C)C)c(=O)n1N,Potency,[2],inactive
same,activation,[3],-5.36% (inactive)
same,max response,[5],-34.1%
same,Potency,[6],inactive
same,outcome,[7],inactive
same,max response,[8],-15.9%
same,Potency,[9],39.8 µM (active)
same,Potency,[18],inactive
same,max response,[19],-12%
same,max response,[20],6.64% (inactive)
same,activity change % (negative = inhibition),[10],-9.71% (inactive)
same,activation,[11],-0.061% (inactive)
same,max response,[13],-2.71% (inactive)
same,Potency,[14],inactive
same,max response,[15],6.99% (inactive)
same,Potency,[17],inactive
